# Reference: PubChem BioAssay AID1918 (Vanderbilt High Throughput Screening Facility, 2009)
# The whole screen tested about 130,000 compounds, of which about 2,500 (1.9%) were called active. This is one part of a sample in which actives are shown more often than they occur.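 How the source made its calls: active means signal ratio slope over the read window, or its plate-corrected B-score, at least 3 SD from the plate mean, either direction; inactive means the rest.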
# Biological target: ATP-sensitive inward rectifier potassium channel 1 (Homo sapiens) (UniProt P48048)
# Sequence (P48048 whole entry, looked up): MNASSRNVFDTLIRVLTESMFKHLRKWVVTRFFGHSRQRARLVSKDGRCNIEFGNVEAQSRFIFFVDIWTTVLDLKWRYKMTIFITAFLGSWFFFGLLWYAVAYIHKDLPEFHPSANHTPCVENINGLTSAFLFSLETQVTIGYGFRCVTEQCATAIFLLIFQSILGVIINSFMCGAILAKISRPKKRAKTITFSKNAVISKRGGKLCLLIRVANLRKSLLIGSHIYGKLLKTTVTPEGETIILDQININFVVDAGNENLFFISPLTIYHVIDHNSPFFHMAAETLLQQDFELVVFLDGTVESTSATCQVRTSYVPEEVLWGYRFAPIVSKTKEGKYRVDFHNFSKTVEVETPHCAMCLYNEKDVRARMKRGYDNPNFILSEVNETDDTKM
# Experiment: Kir1.1 channel activity modulation, library screen – cell-based, thallium flux, MLSMR library, primary screen (AID 1918);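 further: B-score of the F/F0 ratio slope over 7 to 12 s after thallium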
# Details: Tet-inducible ROMK, thallium flux fluorescence; at 10 µM; actives lie on both sides
row,Compound,B-score
1,O=C(NC(=S)Nc1ccc(S(=O)(=O)N2CCOCC2)cc1)c1ccccc1[N+](=O)[O-],-0.648 (inactive)
2,COc1cc2c(cc1OC)C(C(C)C)=NC(C)(C)C2,-0.0102 (inactive)
3,N=c1n(CCc2ccccc2)c2ccccc2n1Cc1ccccc1F,-3.48 (active)
4,COc1ccc(-c2onc(C)c2-c2ccc3c(c2)OCCO3)c(O)c1,-0.0517 (inactive)
5,CCn1cc(C(=O)Nc2cc(C)ccc2C)c(=O)c2ccc(C)nc21,0.0033 (inactive)
6,Cc1cccc(-n2c(SCC(=O)Nc3cccc(S(=O)(=O)NC4=NCCCCC4)c3)nc3ccccc3c2=O)c1C,-5.4 (active)
7,C/C(=N\Nc1nc(N2CCOCC2)nc(N2CCOCC2)n1)c1ccc([N+](=O)[O-])cc1,0.473 (inactive)
8,COCCNC(=O)/C(C#N)=C/c1nc(N(C)C)n(-c2ccc(F)cc2)c1Cl,-0.0358 (inactive)
9,COc1ccc(C(CC(=O)O)NC(=O)Cc2ccccc2)cc1 (stereo not given),-0.208 (inactive)
10,NC(=O)C1(C(N)=O)OC1c1ccc(Cl)cc1Cl (stereo not given),0.219 (inactive)
11,COC(=O)CN1C(=O)N/C(=C/c2ccc(OC)c(C)c2OC)C1=O,1.31 (inactive)
12,COc1ccc(/C=C/C(=O)N2CCCC2)cc1OC,1.08 (inactive)
13,O=C(Nc1nc2ccc([N+](=O)[O-])cc2s1)c1ccc(S(=O)(=O)N2CCCc3ccccc32)cc1,-2.44 (inactive)
14,CCOc1cc(NC(=S)NCCCN(C)C)c(OCC)cc1NC(=O)C1CC1,0.491 (inactive)
15,CC(C)(C)CC(C)(C)NCC(O)COCCOc1ccc(Br)cc1 (stereo not given),-3.09 (active)
16,COC(=O)Cn1cc(/C=C/[N+](=O)[O-])c2ccccc21,-8.61 (active)
17,CN(C)CC(O)COc1ccc(C(C)(C)c2ccc(OCC(O)CN(C)C)cc2)cc1 (stereo not given),-0.0221 (inactive)
18,Cc1cc(/C=N/NC(N)=O)c(C)n1C1CCCCC1,3.24 (active)
19,O=C(O)c1ccccc1C(=O)Nc1ccccc1[N+](=O)[O-],-0.117 (inactive)
20,COC(=O)C[n+]1cccc2ccccc21,-4.33 (active)
21,Cc1ccc(C(=O)N2CCN(S(=O)(=O)N3CCOCC3)CC2)cc1,-0.0164 (inactive)
22,COc1ccc(C(C)=O)cc1CSc1nc2nc(C)cc(C)n2n1,1.28 (inactive)
23,Cc1sc2c(c1C)c(=O)n(-c1ccccc1)c(=O)n2CC(=O)NCC1CCCO1 (stereo not given),0.885 (inactive)
24,Cc1ccc(N2C(=O)C3CC3C2=O)cc1 (stereo not given),1.41 (active)
25,Cc1cc(/C=C2/C(=N)N3C(=NC2=O)SN=C3S(C)(=O)=O)c(C)n1-c1ccccc1,1.2 (active)

row,Compound,B-score
1,Cc1cccc(Oc2c([N+](=O)[O-])c(=O)n(C)c3ccccc23)c1,-2.67 (active)
2,CC1CCCN(S(=O)(=O)c2ccc(C(=O)Nc3nnc(-c4ccncc4)o3)cc2)C1 (stereo not given),0.153 (inactive)
3,Fc1cccc(CSc2nnc3ccc(-c4ccncc4)nn23)c1,1.92 (inactive)
4,COc1ccc(/C=N/S(=O)(=O)c2ccccc2)cc1OC,-0.975 (inactive)
5,CSc1cccc(NC(=S)N(C(C)C)C(C)c2ccccn2)c1 (stereo not given),-0.872 (inactive)
6,CCOC(=O)Cc1csc(NC(NC(=O)OCC)(C(F)(F)F)C(F)(F)F)n1,1.5 (inactive)
7,CCC1CCCCN1S(=O)(=O)Cc1ccccc1Cl (stereo not given),-1.11 (inactive)
8,O=c1c2c(nc3cc(-c4cccc(Cl)c4)[nH]n13)CCCC2,-0.277 (inactive)
9,Cc1nc2sc3c(c2c(=O)n1NC(=O)CCl)CCCC3,-0.421 (inactive)
10,Cc1ccc(S(=O)(=O)N(C)C2(C)CCS(=O)(=O)C2)cc1 (stereo not given),1.47 (inactive)
11,CCC1(C)Cc2c(sc3nc4n(c(=O)c23)CCCS4)CO1 (stereo not given),-0.196 (inactive)
12,Cn1cnc(S(=O)(=O)Nc2ccc3c(c2)OCCO3)c1,1.18 (inactive)
13,CC(CC(=O)Nc1ccccc1)n1ccnc1 (stereo not given),-0.543 (inactive)
14,Cn1c(-c2ccccc2)c[n+]2c1CCCCC2,0.591 (inactive)
15,CN(C)/C=C(/C(=O)c1ccccc1)S(=O)(=O)c1ccc(Cl)cc1,-0.0973 (inactive)
16,COc1ccc(NC(=O)COc2ccc(C(=O)OCC(=O)N(C)C3CCS(=O)(=O)C3)cc2OC)cc1 (stereo not given),0.348 (inactive)
17,Cc1noc(C)c1C(=O)OCC(=O)/C=C1\N(C)c2ccccc2C1(C)C,-0.053 (inactive)
18,COC(=O)c1ccc(NCC(=O)N2CCCCCC2)cc1,-0.512 (inactive)
19,CC(=O)N1CCN(c2cccc(C)c2C)CC1,-0.0972 (inactive)
20,CC(C)(C)n1nnnc1C(c1ccc2ncccc2c1)N1CCSCC1 (stereo not given),-0.18 (inactive)
21,COc1cc2c(cc1OC)CN(C(=O)c1cc(=O)c3ccccc3o1)CC2,2.64 (inactive)
22,Cc1ccc(-n2c(O)c(C=Nc3ccc(S(=O)(=O)Nc4ncccn4)cc3)c3ccccc3c2=O)cc1C,0.113 (inactive)
23,Cc1cccc(N(CC(O)CN(C)C)S(=O)(=O)c2ccccc2)c1 (stereo not given),0.476 (inactive)
24,CCOC(=O)NC(=O)/C(C#N)=C\c1ccccc1,-1.48 (inactive)
25,O=C(Nc1cccc(Cl)c1N1CCOCC1)c1ccc2c(c1)OCCO2,-0.937 (inactive)

row,Compound,B-score
1,CCOCCCNCc1cc(Br)ccc1OCC,-0.61 (inactive)
2,CCOC(=O)Cc1csc(NC(=O)CSc2ccc(Br)cc2)n1,-2.72 (active)
3,COc1ccc(Br)cc1/C=N/NC(=O)c1cccc(S(=O)(=O)N2CCOCC2)c1,-0.0649 (inactive)
4,COc1ccc(Br)cc1C(=O)Nc1cccc(C)c1C,-2.34 (active)
5,CCCCNC(=O)c1ccc(-n2c(=S)[nH]c3ccccc3c2=O)cc1,0.371 (inactive)
6,CCC(C)(C)NC(=O)C(c1cccc(OC)c1OC)N(CC(C)C)C(=O)CCC(=O)Nc1cc(C)on1 (stereo not given),-1.25 (inactive)
7,COc1ccccc1-n1c(=S)[nH]c2c(sc(=S)n2-c2ccc(C)cc2C)c1=O,2.35 (active)
8,Cc1nccc(-c2ccc(-n3c(C)ccc3C)cc2)n1,-1.01 (inactive)
9,Cc1cccc(NC(=O)c2ccc3nsnc3c2)c1C,0.488 (inactive)
10,CCOc1ccc2nc(N3CCCN(C(=O)Nc4ccccc4C)CC3)c(C#N)cc2c1,-5.81 (active)
11,CC(NC(=O)COC(=O)c1cc(=O)[nH]c2ccccc12)c1ccccc1 (stereo not given),-0.0559 (inactive)
12,CCOC(=O)c1sc(=S)n(-c2cccc(OC)c2)c1N,-0.158 (inactive)
13,COC(=O)c1ccccc1NC(=O)C1CC(=O)N(c2ccc(OC)cc2)C1 (stereo not given),0.403 (inactive)
14,O=c1[nH]n2c(-c3ccccc3)nc(O)c2c2ccccc12,2.45 (inactive)
15,CCC(=O)Nc1ccc(Nc2nc(Cl)nc(Nc3ccc(NC(=O)CC)cc3)n2)cc1,0.00778 (inactive)
16,COCCn1c(Cc2cccn2C)nnc1SCC(=O)Nc1nccs1,-0.191 (inactive)
17,COc1cc2c(cc1OC)C(/C=C/c1ccco1)=NCC2,-7.44 (active)
18,Cc1cc(C)c(C(N)=O)c(Cl)n1,0.133 (inactive)
19,CCc1ccc(-n2c(=S)sc3c(=O)n(-c4ccccc4OC)c(=S)[nH]c32)cc1,0.222 (inactive)
20,Nc1nnn(CC(=O)N/N=C/c2ccc(O)cc2)n1,0.102 (inactive)
21,COc1ccc2c(c1)CCC/C2=N\OC(=O)c1ccccc1F,-0.245 (inactive)
22,CC(C)C(=O)Nc1oc(-c2ccccc2)cc1C#N,-0.0567 (inactive)
23,CCOC(=O)c1sc(=S)n2c1[nH]c(=O)c1ccc(C(=O)OC)cc12,6.64 (active)
24,Cn1c(CC(=O)Nc2ccccc2)nnc1SCC(=O)c1ccccc1,0.607 (inactive)
25,COc1cccc(CC2(CO)CCCN(CC3=Cc4cc(OC)ccc4OC3)C2)c1 (stereo not given),-0.447 (inactive)

row,Compound,B-score
1,O=c1[nH]c(CSc2ccccc2)nc2c1oc1ccccc12,0.176 (inactive)
2,COc1ccc(CC(=O)NC(C)CCc2ccccc2)cc1 (stereo not given),-0.201 (inactive)
3,COc1cc(/C=C/C(=O)OCC(=O)NC(=O)NCc2ccccc2)ccc1OCC#N,0.107 (inactive)
4,CN1CCN(CC(=O)Nc2cccc([N+](=O)[O-])c2)CC1,0.51 (inactive)
5,CC(=O)Nc1ccc(OCCC[n+]2cccc(C(=O)[O-])c2)cc1,0.158 (inactive)
6,CC(Oc1ccc2ccccc2c1)C(=O)NNC(=S)NC(=O)c1ccco1 (stereo not given),2.32 (inactive)
7,O=c1cnnc(Nc2ccccc2F)[nH]1,0.476 (inactive)
8,O=C(/C=C/c1ccc(Cl)c([N+](=O)[O-])c1)c1cccnc1,-6.38 (active)
9,Cc1ccc(C(=O)N/C(=C\c2ccco2)C(=O)N2CCSCC2)cc1C,1.44 (inactive)
10,CC(C)N1CCC(=NNc2ccc([N+](=O)[O-])cc2S(=O)(=O)N2CCOCC2)CC1,-0.739 (inactive)
11,O=C(Cn1nc(CNc2ccc(Cl)cc2)[n+]2c1CCCCC2)c1ccc(Cl)cc1,-3.24 (active)
12,OCC1(Cc2ccccc2C(F)(F)F)CCN(Cc2cccc3cnccc23)CC1,-2.15 (inactive)
13,O=[N+]([O-])c1ccc(N=Cc2c(O)ccc3ccccc23)cc1,-4.23 (active)
14,O=C(Nc1cccc([N+](=O)[O-])c1)Nc1ccc(Cl)cn1,0.868 (inactive)
15,CCOc1cc(C(=O)N2CCc3cc(OC)c(OC)cc3C2)ccc1OC(F)F,4.09 (active)
16,CC(C)(c1ccccc1)c1ccc(OCCN)cc1,-2.62 (active)
17,COC(=O)COc1ccc(C2NC(=O)NC(C)=C2C(=O)NCc2ccccc2)cc1OC (stereo not given),0.834 (inactive)
18,C/C=C/C=C/C(=O)OCC(=O)Nc1ccc(Cl)cc1,-0.0163 (inactive)
19,Cc1ccc(S(=O)(=O)C2(S(=O)(=O)c3ccc(C)cc3)CCCC2)cc1,3.4 (active)
20,CC(=O)Nc1ccc(NC(=O)CSc2nnc(COc3ccccc3C)n2CC2CCCO2)cc1 (stereo not given),-0.134 (inactive)
21,O=C1CN(C(=O)COC(=O)c2cnc(Cl)c(Cl)c2)c2ccccc2N1,-0.857 (inactive)
22,Cc1cccc(-n2c(C)cc(/C=N\NC(=O)c3cccs3)c2C)c1,0.454 (inactive)
23,CC(=O)Nc1ccc(S(=O)(=O)N(C)c2ccc(OCC(=O)OCC(=O)N3CCCCC3)cc2)cc1,0.712 (inactive)
24,COc1cc(NC(=O)COC(=O)c2cnc(C)cn2)c(C)cc1[N+](=O)[O-],-0.377 (inactive)
25,Cc1ccc(C(=O)C[n+]2cc(-c3ccccc3)n3c2CCCCC3)cc1,-3.3 (active)
